Results reported in PubChem BioAssay (Tox21).
Several values for one entry are separate records, joined by “and”; a condition that tells them apart may be missing. Identical values can stand only once. Results filed as inconclusive are left out. The source holds several records for some structures; these can differ, active in one and inactive in another. Activity calls are given as the source filed them. The call rests on the fitted dose curve.

experiment: Nuclear factor erythroid 2-related factor 2/antioxidant responsive element (Nrf2/ARE) small molecule agonists: luciferase reporter gene qHTS assay in human keratinocytes (AID 1919969); details: KeratinoSens HaCaT ARE-luciferase, luminescence, 24 h; series mostly up to 92.4 µM; activity, positive = activation: at the top concentration; further: nearly all actives have a fitted effect of over 35% in size
Source text: National Center for Advancing Translational Sciences [NCATS]
Division of Preclinical Innovation [DPI]
U.S. Environmental Protection Agency [EPA]
National Institutes of Environmental Health Sciences [NIEHS]
National Toxicology Program [NTP]
U.S. Food and Drug Administration [FDA]
Oxidative stress has been implicated in the pathogenesis of a variety of diseases ranging from cancer to neurodegeneration. The antioxidant response element (ARE) signaling pathway plays an important role in the amelioration of oxidative stress. The KeratinoSens (Givaudan, Switzerland) is an in vitro test method which quantifies luciferase induction as a measure of activation of Keap1-Nrf2-antioxidationt/electrophile response element (ARE) dependant pathway in HaCaT human keratinocytes stably transfected with a selectable plasmid. The KeratinoSens assay is a cell-based assay with a reporter cell line to detect potential skin sensitizers by their ability to induce the Nrf2/ARE-response. The activation of the report gene under culture conditions can be detected by ONE-Glo Luciferase Assay System (Promega, Madison, WI). This cell line has been used to screen the Tox21 10K compound library to identify agonists that induce oxidative stress. The cytotoxicity of the Tox21 compound library against the KS-ARE cell line was tested in parallel by measuring the cell viability using CellTiter- Fluor assay system (Promega, Madison, WI) in the same wells.
HaCaT derived cell line KeratinoSens were dispensed at 1,500 cells/5uL/well in 1536-well white wall/solid bottom plates using a Multidrop Combi (ThermoFisher Scientific, Waltham, MA) dispenser. After the assay plates were incubated at 37 C/5% CO2 for 5 h, 23 nL of compounds dissolved in DMSO, positive controls or DMSO only was transferred to the assay plate by a pintool workstation (Kalypsys, San Diego, CA). The plates were incubated at 37 C/5% CO2 for 23 h, followed by addition of 1uL/well of CellTiter-Fluor reagent into the assay plates using a Flying Reagent Dispenser (Aurora Discovery, San Diego, CA) for cell viability readout that measures cytotoxicity. After 1 h incubation at 37 C/5% CO2 the fluorescence intensity was measured using a ViewLux (PerkinElmer, Shelton, CT) plate reader. Then 4uL/well of One-Glo were added using a Flying Reagent Dispenser. After the plates were incubated at room temperature for 30 min, the luminescence intensity in the assay plates was measured using ViewLux plate reader.
On the % scale 0 is the no-effect control and ±100 the full control effect; potency means the concentration at half of the fitted maximal effect.

Compound | activity, positive = activation | Potency
BrCCBr | -7.59% (inactive) | –
COP(=S)(OC)Oc1cc(Cl)c(Cl)cc1Cl | – | 68.1 µM (active)
CN(C)CCC#N | – | inactive
O=C(Nc1ccc(Br)cc1)c1cc(Br)cc(Br)c1O | – | 54.3 µM (active) and 10.9 µM (active) and 13.3 µM (active)
Cc1cc(O)ccc1Cl | – | inactive
CCOC(=O)c1ccccc1C(=O)OCC | – | inactive
CCC(C)(C)c1ccc(O)c(C(C)(C)CC)c1 | – | 7.7 µM (active)
Cc1cccc(N)c1N | – | 2.35 µM (active) and 48.6 µM (active)
c1ccoc1 | -3.92% (inactive) | –
N#CC1(N=NC2(C#N)CCCCC2)CCCCC1 | 3.85% (inactive) | –
C=CCBr | -4.58% (inactive) | –
Nc1ccc(-c2ccc(N)c(Cl)c2)cc1Cl | – | inactive
COC(=O)Nc1cccc(OC(=O)Nc2cccc(C)c2)c1 | – | 13.7 µM (active) and inactive
CCCC[n+]1ccccc1C | – | inactive
O=[N+]([O-])c1ccc([As](=O)(O)O)cc1 | – | inactive
CC(=O)CCC(C)=O | 2.17% (inactive) | –
CCC1(c2ccc(N)cc2)CCC(=O)NC1=O (stereo not given) | – | inactive
c1cc2c(c(N3CCNCC3)c1)OCCO2 | -8.04% [at 42.5 µM] (inactive) | –
CCCCCCCCn1cc[n+](C)c1 | – | inactive
O=C(O)c1cc(Oc2ccc(C(F)(F)F)cc2Cl)ccc1[N+](=O)[O-] | – | inactive

Compound | activity, positive = activation | Potency
Cc1cccc(C#N)c1 | -8.95% (inactive) | –
CC(C)CCON=O | 5.38% (inactive) | –
CCCCCCCCCC(CC)c1ccc(S(=O)(=O)O)cc1 (stereo not given) | – | inactive and 21.7 µM (active)
C=C(C#N)CCC#N | 19.8% (inactive) | –
COc1c(C(C)(C)C)cc([N+](=O)[O-])c(C)c1[N+](=O)[O-] | 7.89% (inactive) | –
C=CCSSCC=C | 4.11% (inactive) | –
Nc1ccccc1C(=O)OCC(O)CO (stereo not given) | 0.825% [at 42.5 µM] (inactive) | –
c1ccc(C2CO2)cc1 (stereo not given) | – | inactive
C[C@H]1C(=O)O[C@@H]2CCN3CC=C(COC(=O)[C@](C)(O)[C@]1(C)O)[C@H]23 | – | inactive
COP(=O)(O)OC | -8.67% (inactive) | –
CC(C)(C)C(=O)Cl | -4.6% (inactive) | –
N#CCC#N | – | 61.1 µM (active)
ClC1=C(Cl)C2(Cl)C3C(Cl)C(Cl)CC3C1(Cl)C2(Cl)Cl (stereo not given) | – | 4.84 µM (active) and 12.2 µM (active)
O=[N+]([O-])c1cccc(O)c1 | 8.44% (inactive) | –
Cc1coc2c1CCC(C)C2 (stereo not given) | 4.45% (inactive) | –
COC(=O)NC(=S)Nc1ccccc1NC(=S)NC(=O)OC | – | inactive
CC(c1ccc(O)cc1)c1ccc(O)cc1 | – | 64.3 µM (active) and inactive
C#CCOC(C(=O)OCCN(C)C)(c1ccccc1)c1ccccc1 | 2.6% [at 42.5 µM] (inactive) | –
O=C1CC(=O)NC(=O)N1 | -7.43% (inactive) | –
C=CC#N | – | inactive
